# Data published in PubChem BioAssay.
# The source made the active and inactive calls.
# What was measured:
# [1] = tested on: Human papillomavirus type 1a protein E7 (residues 44-93); assay: HPV1a E7 fragment binders on microarrays, primary screen, biochemical, small-molecule microarray, residues 44-93, 635 nm fluorescence (AID 1108); details: small-molecule microarray binding, fluorescence 635 nm; higher = more signal;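 also: E7 fragment applied at 1 µg/mL in TBST for 1 h at 4 C; score combines spot fluorescence with its signal to noise ratio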
# [2] = modulators of HCV replicon luciferase signal, primary screen, HCV replication inhibitor project, Huh7 cells, luciferase reporter (AID 1109); details: 48 h, higher = more signal;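 also: huh7 hepatoma cells harbouring a luciferase neomycin HCV replicon reporter; luciferase luminescence as measure of HCV replicon replication; test concentration not given here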
# [3] = biological target: Left-right determination factor 2 (Homo sapiens) (UniProt O00292); assay: LEFTY2 binders on small-molecule microarrays, primary screen, biochemical, small-molecule microarray, 635 nm fluorescence scan (AID 1110); details: LEFTY2 binding, higher = more signal
# Left-right determination factor 2 (Homo sapiens), sequence (O00292 whole entry, looked up): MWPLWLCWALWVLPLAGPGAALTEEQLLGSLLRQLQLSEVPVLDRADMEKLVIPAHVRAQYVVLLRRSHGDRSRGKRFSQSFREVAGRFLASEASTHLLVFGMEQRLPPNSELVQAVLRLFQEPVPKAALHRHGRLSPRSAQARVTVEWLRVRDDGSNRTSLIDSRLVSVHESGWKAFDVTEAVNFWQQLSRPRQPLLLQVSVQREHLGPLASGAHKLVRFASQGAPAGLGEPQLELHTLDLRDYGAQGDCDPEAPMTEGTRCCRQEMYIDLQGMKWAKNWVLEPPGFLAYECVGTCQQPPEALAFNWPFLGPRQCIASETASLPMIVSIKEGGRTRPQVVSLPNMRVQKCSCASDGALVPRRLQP
# [4] = biological target: Calmodulin-1 (Homo sapiens) (UniProt P0DP23); assay: CALM1 binders on microarrays, EGTA buffer, profiling panel, biochemical, small-molecule microarray, Cy5-labelled CALM1 (AID 1111); details: Cy5-CALM1 binding fluorescence, higher = more signal;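 also: labelled calmodulin applied in Tris saline Tween buffer holding calcium plus EGTA and DTT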
# [5] = biological target: Calmodulin-1 (Homo sapiens) (UniProt P0DP23); assay: calcium-bound CALM1 binders on microarrays, profiling panel, artefact control for SMM control-protein annotation, biochemical, small-molecule microarray, Cy5-labelled CALM1, plus calcium (AID 1112); details: Cy5-CALM1 binding fluorescence, higher = more signal;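 also: score merges spot fluorescence with signal to noise from triplicate slides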
# [6] = small-molecule microarray binders of probe aWnt5a, primary screen, biochemical, biotinylated probe, 635/667 nm fluorescence (AID 1113); details: higher = more signal;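 also: score merges 667 nm fluorescence intensity with signal-to-noise per printed feature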
# [7] = small-molecule microarray binders of probe aShh, primary screen, biochemical, biotinylated probe, 635/667 nm fluorescence (AID 1114); details: higher = more signal;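 also: probe is biotin-labelled aShh protein from a stem cell growth factor screen; measures binding of labelled protein to compounds printed on the slide; score merges feature fluorescence at 667 nm with signal-to-noise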
# [8] = small-molecule microarray binders of probe aNog, primary screen, biochemical, biotinylated probe, 635/667 nm fluorescence (AID 1115); details: higher = more signal;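 also: probe is biotinylated aNog protein used at 0.15 µg/mL for 1 h at 4 C; z-score combines 667 nm fluorescence of each spot with its signal to noise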
# [9] = biological target: Torsin-1A-interacting protein 1 (Homo sapiens) (UniProt Q5JTV8); assay: LAP1 binders from COS7 cell lysate, primary screen, small-molecule microarray, 635/667 nm fluorescence (AID 1116); details: COS7-hLAP1 lysate binding, 635 nm fluorescence, higher = more signal
# Torsin-1A-interacting protein 1 (Homo sapiens), sequence (Q5JTV8 whole entry, looked up): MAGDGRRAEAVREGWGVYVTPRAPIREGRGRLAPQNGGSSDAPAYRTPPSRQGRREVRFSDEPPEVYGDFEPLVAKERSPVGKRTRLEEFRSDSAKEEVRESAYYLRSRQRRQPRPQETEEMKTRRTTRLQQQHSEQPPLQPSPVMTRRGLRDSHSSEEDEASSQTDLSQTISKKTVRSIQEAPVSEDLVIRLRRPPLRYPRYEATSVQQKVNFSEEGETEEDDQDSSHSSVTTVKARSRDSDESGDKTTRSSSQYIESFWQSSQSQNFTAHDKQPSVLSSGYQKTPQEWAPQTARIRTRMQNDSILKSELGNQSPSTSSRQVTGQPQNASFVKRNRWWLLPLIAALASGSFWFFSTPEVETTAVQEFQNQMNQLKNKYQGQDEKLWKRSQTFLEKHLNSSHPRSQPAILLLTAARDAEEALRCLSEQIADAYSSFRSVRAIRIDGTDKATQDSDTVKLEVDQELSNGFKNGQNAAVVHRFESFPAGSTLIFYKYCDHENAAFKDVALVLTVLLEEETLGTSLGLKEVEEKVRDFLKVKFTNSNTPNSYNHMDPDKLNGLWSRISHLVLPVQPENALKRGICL
# [10] = biological target: Alpha-bungarotoxin (Bungarus multicinctus) (UniProt P60615); assay: alpha-bungarotoxin binders on microarray, profiling panel, artefact control for SMM control protein annotation, biochemical, small-molecule microarray, Alexa647 label, 635/667 nm fluorescence (AID 1117); details: alpha-BTX-A647 binding fluorescence, higher = more signal
# Alpha-bungarotoxin (Bungarus multicinctus), sequence (P60615 whole entry, looked up): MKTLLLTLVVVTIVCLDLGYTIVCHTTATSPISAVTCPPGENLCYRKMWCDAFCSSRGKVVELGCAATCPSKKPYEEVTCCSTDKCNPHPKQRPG
# [11] = biological target: Albumin (Bos taurus) (UniProt P02769); assay: bovine serum albumin binders on microarray, profiling panel, artefact control for SMM control protein annotation, biochemical, small-molecule microarray, Alexa647 label, 635/667 nm fluorescence (AID 1118); details: BSA-A647 binding, fluorescence 635 nm, higher = more signal;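 also: score merges 667 nm emission intensity and signal-to-noise per printed compound spot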
# Albumin (Bos taurus), sequence (P02769 whole entry, looked up): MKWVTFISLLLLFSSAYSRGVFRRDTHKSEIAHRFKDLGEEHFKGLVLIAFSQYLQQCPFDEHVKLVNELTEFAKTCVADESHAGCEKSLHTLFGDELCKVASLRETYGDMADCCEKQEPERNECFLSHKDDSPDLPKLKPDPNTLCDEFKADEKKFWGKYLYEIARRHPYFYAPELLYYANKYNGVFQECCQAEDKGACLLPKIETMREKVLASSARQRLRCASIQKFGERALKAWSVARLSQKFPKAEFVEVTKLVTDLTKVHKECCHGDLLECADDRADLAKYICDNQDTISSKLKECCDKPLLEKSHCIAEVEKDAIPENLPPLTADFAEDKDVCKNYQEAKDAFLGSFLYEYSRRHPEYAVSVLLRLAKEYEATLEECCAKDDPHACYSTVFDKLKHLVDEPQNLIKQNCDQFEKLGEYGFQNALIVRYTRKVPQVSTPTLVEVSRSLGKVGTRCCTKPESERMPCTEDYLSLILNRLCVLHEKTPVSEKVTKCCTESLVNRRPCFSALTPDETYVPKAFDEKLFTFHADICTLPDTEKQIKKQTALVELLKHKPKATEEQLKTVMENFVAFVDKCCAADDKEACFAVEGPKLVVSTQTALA
# [12] = small-molecule microarray binders of probe aXIP, primary screen, biochemical, NeuroSMM set, 635/667 nm fluorescence (AID 1119); details: higher = more signal, called active from +8 up or from −8 down;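 also: probe is the protein aXip251-270 applied at 1 µg/mL to compound-printed slides; binding of probe to printed compounds measured as 667 nm fluorescence plus signal to noise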
# [13] = small-molecule binders of probe aNOTCH3, primary screen, biochemical, small-molecule microarray, 635/667 nm fluorescence (AID 1120); details: higher = more signal;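 also: probe is a biotin-tagged antibody raised against NOTCH3 rather than NOTCH3 protein; score merges spot fluorescence near 667 nm with spot signal to noise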
# [14] = small-molecule binders of probe aNOTCH2, primary screen, biochemical, small-molecule microarray, 635/667 nm fluorescence (AID 1121); details: higher = more signal;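 also: score merges feature fluorescence read at 667 nm with its signal to noise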
# [15] = biological target: Carbonic anhydrase 2 (Homo sapiens) (UniProt P00918); assay: CAII small-molecule binders, profiling panel, biochemical, small-molecule microarray, Alexa647-labelled CAII (AID 1122); details: CAII-A647 binding fluorescence, higher = more signal
# [16] = COS7 lysate on small-molecule microarray, probe aHis, 635 nm (AID 1123); details: COS7 cell lysate, fluorescence, higher = more signal;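 also: z-score combines 667nm fluorescence intensity with signal-to-noise per printed compound spot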
# [17] = compound binding in COS7 lysate, probe aLAP1, primary screen, cell lysate, small-molecule microarray (AID 1124); details: probe aLAP1, fluorescence, higher = more signal;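 also: lysate comes from COS7 cells expressing LAP1 and is applied at 0.3 µg/mL; score merges spot fluorescence near 667 nm with signal-to-noise over triplicate slides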
# [18] = tested on: Sam68 (KHDRBS1); assay: Sam68 small-molecule binders, primary screen, biochemical, small-molecule microarray, 635 nm fluorescence (AID 1125); details: small-molecule microarray binding, higher = more signal;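 also: score merges 667 nm channel intensity with signal to noise over triplicate slides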
# [19] = tested on: Chordin-like protein 2 (CHRDL2); assay: CHRDL2 small-molecule binders, primary screen, biochemical, small-molecule microarray, 635 nm fluorescence (AID 1126); details: small-molecule microarray binding, fluorescence 635 nm; higher = more signal;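 also: printed compound slides probed with Chrdl2 protein at 4 µg/mL for 1 h at 4 C; score merges 667 nm emission intensity with signal to noise over three replicate slides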
# [20] = biological target: Concanavalin-A (Canavalia ensiformis) (UniProt P02866); assay: ConA small-molecule binders, primary screen, artefact control for SMM control protein annotation, biochemical, small-molecule microarray, Alexa647 label, 635 nm (AID 1127); details: ConA-A647 binding fluorescence, higher = more signal;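 also: z combines 667 nm emission intensity with signal-to-noise across three replicate slides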
# Concanavalin-A (Canavalia ensiformis), sequence (P02866 whole entry, looked up): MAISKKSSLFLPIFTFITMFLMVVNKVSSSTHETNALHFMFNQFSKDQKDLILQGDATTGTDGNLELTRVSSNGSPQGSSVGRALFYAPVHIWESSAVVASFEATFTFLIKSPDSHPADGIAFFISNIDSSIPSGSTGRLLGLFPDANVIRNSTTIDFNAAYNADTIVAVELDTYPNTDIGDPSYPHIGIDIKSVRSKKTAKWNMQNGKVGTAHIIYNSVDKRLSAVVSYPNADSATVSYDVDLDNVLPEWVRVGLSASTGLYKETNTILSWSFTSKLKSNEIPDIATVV
SMILES,composite z-score [1],z-score [2],composite z-score [3],composite z-score [4],composite z-score [5],composite z-score [6],composite z-score [7],composite z-score [8],composite z-score [9],composite z-score [10],composite z-score [11],composite Z-score [12],composite z-score [13],composite z-score [14],composite z-score [15],composite z-score [16],composite z-score [17],composite z-score [18],composite z-score [19],composite z-score [20]
C=CCOC(=O)[C@H]1[C@@H]2C(=O)O[C@@H](c3ccccc3)[C@@H](c3ccccc3)N2[C@@H](c2ccc(OCCOC(=O)[C@H]3C[C@H]4C(=O)N[C@@H](CCCCNC(C)=O)C(=O)N4[C@H]3c3ccc(O)cc3)cc2)[C@]12C(=O)Nc1ccccc12,0.94,-0.103,0.594,1.03,0.328,-0.124,0.157,0.0322,1.67,1.89,-1.06,1.09 (inactive),0.0076,-0.112,0.634,1.19,-0.549,1.3,0.998,1.16
COC(=O)[C@@]1(Cc2ccc(OC)cc2)[C@H]2c3cc(C(=O)N(C)C)n(CCO)c3C[C@H]2CN1C(=O)c1ccccc1,-0.317,-0.441,-0.511,1.67,1.1,-0.0398,0.0044,-0.426,3.28,1.18,0.625,0.126 (inactive),-0.102,0.257,0.935,1.19,0.971,-0.924,-0.784,0.001
O=C1OCCC/C=C\[C@H]2OC34C=CCN(CCN5CCOCC5)C(=O)[C@H]3N(CCCCCCO)C(=O)[C@@H]4C12 (stereo not given in full),-0.776,0.857,-0.311,-0.523,-0.909,-0.18,-0.0553,-0.103,1.52,-0.162,0.719,1.02 (inactive),-0.0947,-0.144,0.867,0.817,1.57,0.184,-0.394,-0.324
CC(CO)N1C(=O)[C@@H]2[C@H]3C(=O)OCC=C[C@H]3OC23C=CCN(CCN2CCOCC2)C(=O)[C@@H]13 (stereo not given in full),-0.186,0.606,-0.396,-0.998,-1.55,-0.144,-0.309,-0.5,-0.469,-0.245,0.138,-0.0888 (inactive),-0.152,-0.117,0.302,-1.05,-0.586,-0.0161,-0.235,-0.22
Cc1ccc(S[C@]2(C(=O)NCCCN(C)C)CC(=O)N(C3CCCCC3)[C@@H]2c2ccc(CO)cc2)cc1,-0.246,-2.51,-0.992,-0.596,-0.677,-0.129,-0.0035,-0.255,-0.549,-0.123,0.156,0.0469 (inactive),-0.182,-0.0761,0.228,-0.111,-0.183,-1.01,-1.18,-0.957
O=C1NC(=O)C2C1C=CC(C(O)CCc1ccccc1)N2Nc1ccc(Cl)cc1Cl (stereo not given),-0.72,-0.271,-0.448,1.54,0.819,0.539,-0.0571,1.04,1.97,2.65,0.709,0.118 (inactive),-0.142,0.345,0.79,2.25,0.925,0.969,-1.3,-0.0165
CC1=C[C@@]2(CO)C(=O)[C@]3(CO3)[C@@H]1[C@H]1[C@]2(C)C=C(CO)C(=O)[C@]12CO2,0.122,-1.61,0.351,-0.163,-0.0609,-0.0799,-0.123,-0.488,-0.312,0.242,-0.123,0.817 (inactive),0.112,-0.0795,0.497,-0.255,-0.274,0.369,0.397,0.301
O=C1O[C@@H](c2ccccc2)[C@@H](c2ccccc2)N2[C@@H](c3ccc(O)cc3)[C@]3(C(=O)Nc4ccc(C#CC5=CCCCC5)cc43)[C@@H](C(=O)NC[C@H](O)c3ccccc3)[C@H]12,1.4,-1.31,0.915,1.11,0.293,0.0964,-0.0769,0.654,1.52,0.774,0.375,0.486 (inactive),0.274,0.0556,0.401,2.1,0.553,1.31,1.13,1.05
CCOC(=O)C[C@H]1[C@H](OC(=O)c2ccccc2-c2ccccc2)[C@@H](NC(=O)C2CCCCC2)c2cc(OCCCO)ccc2N1C(=O)Cc1ccc(OC)cc1,-0.312,-1.44,-0.0221,-0.0561,-0.326,-0.12,-0.2,-0.136,0.3,-0.0654,0.0179,-0.483 (inactive),-0.046,-0.122,0.0935,0.0644,0.0035,-0.0019,-0.292,0.0384
CN(C)CCCNC(=O)[C@@]1(C)c2ccccc2C(=O)N(Cc2ccccc2)[C@H]1c1ccc(CO)cc1,-0.775,-1.94,-0.157,-1.06,-1.12,0.0026,-0.138,-0.33,-0.281,-0.358,-1.05,-0.194 (inactive),-0.264,-0.236,0.704,-0.358,-0.39,-0.0419,-0.19,-0.371
O=C1O[C@H](c2ccccc2)[C@H](c2ccccc2)N2[C@H]1[C@@H](C(=O)Nc1nc3ccccc3s1)[C@]1(C(=O)Nc3ccccc31)[C@H]2c1ccc(OCCO)cc1,1.36,-2.64,0.807,0.504,-0.302,-0.16,0.0899,-0.411,0.442,1.02,0.471,-0.393 (inactive),0.23,-0.0895,0.546,0.823,0.328,1.3,0.608,1.12
